A short description of assay [1]: qHTS assay to test for compound auto fluorescence at 535 nm (green) in HEK293 cells (AID 720680).
Assay [2] can be described thus: qHTS assay to test for compound auto fluorescence at 460 nm (blue) in HEK293 cell free culture (AID 720681). The gist of the method: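 Test compounds were pinned into cell-free culture medium (DMEM with 10% FBS) and fluorescence was read directly at Ex/Em 405/460 nm. Signals were expressed as fluorescence equivalents of triamterene, with DMSO vehicle as control.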
(Quantitative high-throughput screening tests each substance at several concentrations.)

A short description of assay [3]: qHTS assay to test for compound auto fluorescence at 535 nm (green) in HEK293 cell free culture (AID 720682). An outline of the steps:
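Fluorescein serves as the green reference fluorophore; each compound's intrinsic emission at 535 nm (excitation 485 nm) is reported as an equivalent amount of that dye, measured in serum-containing DMEM without cells.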

A short description of assay [4]: qHTS assay to test for compound auto fluorescence at 590 nm (red) in HEK293 cell free culture (AID 720683). An outline of the steps:
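Tox21 10K library compounds were pinned into cell-free DMEM with 10% FBS and fluorescence was read at excitation 540 nm. Activity is expressed as Rose Bengal sodium equivalency.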

Assay [5] is described as follows: qHTS assay to test for compound auto fluorescence at 590 nm (red) in HepG2 cell free culture (AID 720684). The gist of the method: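 Measured in medium alone (MEM containing 10% FBS) following pintool addition of compound; emission at 590 nm with 540 nm excitation, referenced to Rose Bengal sodium.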
The nature of assay [6]: qHTS assay to test for compound auto fluorescence at 460 nm (blue) in HepG2 cell free culture (AID 720685). An outline of the steps: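 Compound (23 nL) or DMSO pinned into cell-free MEM with 10% FBS; blue fluorescence read at 405/460 nm excitation/emission, expressed as auto-fluorescence equivalency to triamterene.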
Assay [7] in a line: qHTS assay to test for compound auto fluorescence at 535 nm (green) in HepG2 cell free culture (AID 720686).
Assay [8] is described as follows: qHTS assay to test for compound auto fluorescence at 460 nm (blue) in HepG2 cells (AID 720687). The gist of the method: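 Cells (2,000/well in MEM with 10% FBS) attached overnight at 37 C, then were exposed to compound or DMSO for 1 hr at 37 C, 5% CO2. Fluorescence read at Ex/Em 405/460 nm, expressed as triamterene-equivalent signal.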
The target of assay [9] is Glucocorticoid receptor (Homo sapiens) (UniProt P04150). Description: qHTS assay to identify small molecule agonists of the glucocorticoid receptor (GR) signaling pathway (AID 720691; active = well fitted activation curve with a large enough effect in the signal ratio in the repeat runs, not every such curve was filed as active; the % refers to the signal ratio). The following applies: GR-bla HeLa, beta-lactamase reporter ratio, 18 h; activation: at 62.4 µM (top of the series). The gist of the method: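 Beta-lactamase reporter activity, read as fluorescence intensity, was measured in GR-bla HeLa cells exposed to compounds for 18 h at 37 C and then loaded with LiveBLAzer B/G FRET substrate for 2 h at room temperature.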

For assay [10] the target is unchanged. Description: qHTS assay to identify small molecule antagonists of the glucocorticoid receptor (GR) signaling pathway (AID 720692; active = well fitted inhibition curve with a large enough effect in the signal ratio in the repeat runs, not every such curve was filed as active; the % refers to the signal ratio). The gist of the method: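 Fluorescence from cleaved LiveBLAzer B/G FRET substrate reports GRE-driven beta-lactamase in HeLa cells; compounds are tested against 5 nM dexamethasone (final) over 18 h at 37 C, substrate incubation 2 h at room temperature.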

A short description of assay [11]: qHTS assay to identify small molecule antagonists of the glucocorticoid receptor (GR) signaling pathway - cell viability counter screen (AID 720693). Note: nearly all actives have a fitted effect of over 55% in size.
Assay [12] can be described thus: qHTS assay for identifying genotoxic compounds that show differential cytotoxicity against isogenic chicken DT40 cell lines with known DNA damage response pathways - wild type cell line (AID 743012). Note: nearly all actives have a fitted effect of over 60% in size. Note: potency is the fitted concentration of half-maximal effect. The gist of the method: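 Quantitative HTS on parental DT40 cells: 40 h compound treatment at 37 C/5% CO2, with viability then determined by CellTiter-Glo luminescence. Values serve as the DNA repair-proficient reference for differential cytotoxicity.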

Assay [13] in a line: qHTS assay for identifying genotoxic compounds that show differential cytotoxicity against isogenic chicken DT40 cell lines with known DNA damage response pathways - Rev3 mutant cell line (AID 743014). Note: nearly all actives have a fitted effect of over 55% in size. Note: potency is the fitted concentration of half-maximal effect.
Assay [14] in a line: qHTS assay for identifying genotoxic compounds that show differential cytotoxicity against isogenic chicken DT40 cell lines with known DNA damage response pathways - Rad54/Ku70 mutant cell line (AID 743015). Note: nearly all actives have a fitted effect of over 60% in size. Note: potency is the fitted concentration of half-maximal effect.
Assay [15] is described as follows: qHTS assay to identify small molecule antagonists of the androgen receptor (AR) signaling pathway using the MDA cell line - cell viability counter screen (AID 743041; note: nearly all actives have a fitted effect of over 45% in size). The gist of the method:
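Viability counter screen run alongside the AR antagonist reporter: cells seeded 5 h before compound, R1881 added, 16 h incubation at 37C without CO2, fluorescent CellTiter-Fluor signal quantified.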

For assay [16], the target named is Androgen receptor (Homo sapiens) (UniProt P10275). Description: qHTS assay to identify small molecule antagonists of the androgen receptor (AR) signaling pathway (AID 743035; active = well fitted inhibition curve with a large enough effect in the signal ratio in the repeat runs, not every such curve was filed as active; the % refers to the signal ratio). An outline of the steps:
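Cell line: GeneBLAzer AR-UAS-bla GripTite (HEK293). Stimulus: R1881 added after compound. Exposure: 16 h, 37C, 5% CO2. Readout: LiveBLAzer B/G FRET fluorescence after 2 h at room temperature.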

The target is the same in assay [17]. Description: qHTS assay to identify small molecule agonists of the androgen receptor (AR) signaling pathway (AID 743036; active = well fitted activation curve with a large enough effect in the signal ratio in the repeat runs, with a control signal flat, not every such curve was filed as active; the % refers to the signal ratio). The gist of the method: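 Fluorescence from a beta-lactamase FRET substrate served as read-out in AR-UAS-bla GripTite HEK293 cells. Cells were treated with DMSO-dissolved compounds for 16 h at 37C, then with LiveBLAzer B/G substrate for 2 h at room temperature.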

Assay [18] has the same target. Description: qHTS assay to identify small molecule agonists of the androgen receptor (AR) signaling pathway using the MDA cell line (AID 743040; note: nearly all actives have a fitted effect of over 20% in size). An outline of the steps: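 Luminescence from ONE-Glo, read after 30 min at room temperature, reflects MMTV-driven luciferase in MDA-kb2 cells (AR- and GR-responsive). Treatment lasted 16 h at 37C, 0% CO2.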
Assay [19] has the same target. The assay can be described thus: qHTS assay to identify small molecule antagonists of the androgen receptor (AR) signaling pathway using the MDA cell line (AID 743042; note: nearly all actives have a fitted effect of over 55% in size; note: potency is the fitted concentration of half-maximal effect). An outline of the steps:
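MDA-kb2 cells (human breast carcinoma, stably carrying an MMTV-luciferase reporter responsive to AR and GR) were plated at 3,000 cells/well and preincubated 5 hr at 37C, then given compound plus R1881 agonist for 16 h. ONE-Glo luminescence was read.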

Assay [20] can be described thus: qHTS assay to identify small molecule antagonists of the androgen receptor (AR) signaling pathway - cell viability counter screen (AID 743033; note: nearly all actives have a fitted effect of over 45% in size).

SMILES strings stand for the structures. Results filed as inconclusive are left out. Activity calls are given as the source filed them. Unless noted, calls come from the whole dose curve; as a rule, active = well fitted curve in the direction sought with a large enough effect in the repeat runs; inconclusive = weak or mixed curves; inactive = no such curve, though single readings can be large; an effect the other way counts as inactive or inconclusive.

Chain of Glucocorticoid receptor (Homo sapiens) (P04150 whole entry, looked up): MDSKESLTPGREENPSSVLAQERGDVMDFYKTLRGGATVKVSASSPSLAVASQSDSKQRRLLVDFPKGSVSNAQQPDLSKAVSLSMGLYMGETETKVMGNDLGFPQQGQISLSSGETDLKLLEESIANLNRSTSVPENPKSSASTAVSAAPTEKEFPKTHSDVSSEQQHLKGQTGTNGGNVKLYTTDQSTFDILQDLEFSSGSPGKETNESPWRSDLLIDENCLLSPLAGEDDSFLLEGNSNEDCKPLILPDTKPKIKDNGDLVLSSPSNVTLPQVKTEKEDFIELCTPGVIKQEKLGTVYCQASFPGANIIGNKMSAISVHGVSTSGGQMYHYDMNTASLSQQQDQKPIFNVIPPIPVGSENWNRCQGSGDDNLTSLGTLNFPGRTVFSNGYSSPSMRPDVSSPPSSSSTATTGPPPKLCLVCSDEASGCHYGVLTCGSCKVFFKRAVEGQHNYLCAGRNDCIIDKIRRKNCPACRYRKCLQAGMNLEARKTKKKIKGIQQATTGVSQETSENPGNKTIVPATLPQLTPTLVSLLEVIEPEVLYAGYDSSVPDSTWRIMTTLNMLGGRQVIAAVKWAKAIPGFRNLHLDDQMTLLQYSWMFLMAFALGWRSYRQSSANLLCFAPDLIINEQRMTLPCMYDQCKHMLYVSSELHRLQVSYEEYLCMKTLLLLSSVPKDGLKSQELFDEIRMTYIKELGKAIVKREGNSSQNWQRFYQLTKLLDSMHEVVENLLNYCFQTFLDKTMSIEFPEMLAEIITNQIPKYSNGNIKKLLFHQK
Chain of Androgen receptor (Homo sapiens) (P10275 whole entry, looked up): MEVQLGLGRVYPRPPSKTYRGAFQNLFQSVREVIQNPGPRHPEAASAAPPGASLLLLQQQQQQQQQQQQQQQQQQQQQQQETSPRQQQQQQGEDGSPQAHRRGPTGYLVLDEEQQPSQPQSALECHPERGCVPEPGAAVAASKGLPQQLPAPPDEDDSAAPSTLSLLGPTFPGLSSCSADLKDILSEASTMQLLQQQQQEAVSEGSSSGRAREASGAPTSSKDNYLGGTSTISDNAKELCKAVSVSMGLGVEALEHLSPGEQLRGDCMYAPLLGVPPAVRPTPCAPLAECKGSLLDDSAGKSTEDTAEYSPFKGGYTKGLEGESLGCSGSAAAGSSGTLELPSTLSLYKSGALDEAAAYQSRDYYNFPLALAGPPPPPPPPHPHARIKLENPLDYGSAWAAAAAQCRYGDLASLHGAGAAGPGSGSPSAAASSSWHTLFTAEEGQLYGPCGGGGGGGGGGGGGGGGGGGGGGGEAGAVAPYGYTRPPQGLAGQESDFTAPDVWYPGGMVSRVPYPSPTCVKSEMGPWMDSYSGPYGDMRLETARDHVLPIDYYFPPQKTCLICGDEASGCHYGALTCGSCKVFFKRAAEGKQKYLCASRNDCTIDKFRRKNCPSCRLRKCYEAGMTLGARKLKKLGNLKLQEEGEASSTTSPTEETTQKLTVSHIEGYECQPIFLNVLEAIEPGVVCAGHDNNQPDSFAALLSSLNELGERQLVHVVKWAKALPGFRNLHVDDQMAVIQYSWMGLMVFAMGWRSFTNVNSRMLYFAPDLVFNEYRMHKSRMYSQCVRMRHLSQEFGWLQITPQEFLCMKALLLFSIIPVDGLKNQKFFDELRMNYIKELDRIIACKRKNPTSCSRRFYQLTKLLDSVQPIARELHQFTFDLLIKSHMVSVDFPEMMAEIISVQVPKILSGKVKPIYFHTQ

As to `CCCCCCCCCCCCCCCC(=O)OCC(COC(=O)CCCCCCCCCCCCCCC)OC(=O)CCCCCCCCCCCCCCC`, the Potency entry in assay [1], in [2], in [3], in [4], in assay [5] and in assay [7] was “inactive” each time. Further, the Potency entry in assay [9], in [10], in assay [11], in assay [12], in [13] and in [14] was “inactive” throughout. Moreover, the Potency entry in [15] was “inactive”. In addition, the outcome in assay [6] and in assay [8] was inactive.

Take `CN(C)c1ccc(C(=C2C=CC(=[N+](C)C)C=C2)c2c(O)c(S(=O)(=O)[O-])cc3cc(S(=O)(=O)O)ccc23)cc1`: the Potency entry in assay [1], in assay [2], in assay [3], in assay [4], in assay [5] and in assay [7] was “inactive” each time. The Potency entry in [9], in [10], in assay [11], in [16], in [17] and in [18] was “inactive” throughout. For the same compound, the outcome in assay [6] and in assay [8] was inactive. For the same compound, the Potency is 11.9 µM (active) in assay [12], 10.6 µM (active) in assay [13], 13.3 µM (active) in assay [14] and 11.9 µM (active) in assay [19].

For `Cc1nc(NS(=O)(=O)c2ccc(N)cc2)nc(C)c1Br`, the Potency result in assay [1], in assay [2], in assay [3], in assay [4], in assay [5] and in assay [7] was “inactive” each time. The Potency result in assay [9], in [10], in [11], in assay [12], in assay [14] and in assay [20] was “inactive” throughout. Besides, the Potency entry in [15] was “inactive”. The compound was classed as inactive in assay [6] and in [8].

In the case of `O=C(O)c1cccc(/C=C2/C[C@@H]3[C@@H](/C=C/[C@@H](O)C4CCCCC4)[C@H](O)C[C@@H]3O2)c1`, the Potency entry in assay [1], in assay [2], in [3], in assay [4], in assay [5] and in assay [7] was “inactive” throughout. Moreover, the Potency result in assay [9], in [10], in [11], in [12], in assay [13] and in [14] was “inactive” each time. Also, the Potency entry in [16], in assay [18], in assay [15] and in assay [19] was “inactive” throughout. Besides, the result in [6] and in assay [8] was inactive.

Regarding `Cc1cccc(C)c1NC(=O)NC1=CCCN1C`, the Potency entry in assay [1], in [2], in [3], in assay [4], in [5] and in [7] was “inactive” throughout. The Potency result in assay [9], in assay [10], in assay [11], in [12], in assay [14] and in assay [20] was “inactive” throughout. The Potency entry in assay [16], in [17], in [18], in [15] and in assay [19] was “inactive” in each case. The result in assay [6] and in [8] was inactive.

Regarding `O=C(O)c1cc2ccccc2c(Cc2c(O)c(C(=O)O)cc3ccccc23)c1O`, the Potency entry in [1], in assay [2], in assay [3], in assay [4], in [5] and in assay [7] was “inactive” in each case. For the same compound, the Potency entry in assay [9], in [10], in [11], in assay [14], in assay [20] and in [15] was “inactive” each time. The compound was classed as inactive in assay [6] and in assay [8].

Regarding `CC#CCC(C)[C@H](O)/C=C/[C@@H]1[C@H]2C/C(=C/CCCC(=O)O)C[C@H]2C[C@H]1O` (some centres undefined), the Potency result in assay [1], in [2], in assay [3], in [4], in [5] and in assay [7] was “inactive” throughout. Besides, the Potency entry in assay [9], in [10], in [11], in assay [13], in assay [14] and in assay [20] was “inactive” throughout. Besides, the Potency result in assay [15] was “inactive”. Moreover, the call in [6] and in [8] was inactive.

Turning to `CO[C@H]1[C@@H](O)[C@H](N)[C@@H](O[C@H]2O[C@H]([C@H](C)N)CC[C@H]2N)[C@H](O)[C@@H]1N(C)C(=O)CN`, the Potency entry in assay [1], in [2], in assay [3], in [4], in assay [5] and in assay [7] was “inactive” in each case. Besides, the Potency entry in [9], in assay [10], in assay [11], in assay [12], in assay [14] and in [20] was “inactive” throughout. The Potency result in assay [15] was “inactive”. Besides, the compound was classed as inactive in [6] and in [8].

The values are drawn from PubChem BioAssay (Tox21).
